Drawing on PubChem BioAssay (NCATS), this text covers Potency for 41 compounds.

Results filed as inconclusive are left out. Where a call stands in place of a potency, no number is given. Activity calls are given as the source filed them. The call rests on the fitted dose curve; in most records, active means well fitted curve in the direction sought with a large enough effect; inconclusive means small, poorly fitted or top-dose-only effect, or another doubt; inactive means no such curve, though single readings can be large; an effect the other way counts as inactive or inconclusive.

For assay [1], the target named is Aldehyde dehydrogenase, mitochondrial (Homo sapiens) (UniProt P05091). Put plainly: qHTS for Inhibitors of the Aldehyde Dehydrogenase Family (ALDH2) Primary screen (AID 2061308). Further: nearly all actives have a fitted effect of over 55% in size. In general terms: In qHTS, concentration-response curves come from the screen itself.
Assay [2] deals with Retinaldehyde dehydrogenase 3 (Homo sapiens) (UniProt P47895). Nature of the assay: qHTS for Inhibitors of the Aldehyde Dehydrogenase Family (ALDH1A3) Primary screen (AID 2061315).

`COCCN(CCOC)c1nc(C)nc2c1nc(-c1ccccc1)n2CC1CCN(C)CC1`: the Potency entry in assay [1] and in assay [2] was “inactive” each time.
On to `CC(=O)Nc1sc2c(c1-c1cncnc1)CCNC2`, for which the Potency entry in assay [1] and in assay [2] was “inactive” throughout.
With `COc1ccccc1C1=Nn2c(nnc2-c2ccccc2C)SC1`, the Potency result in assay [1] and in assay [2] was “inactive” each time.
Regarding `Cc1nc(N2CCOCC2)c2nc(-c3ccccc3)n(CCN3CCCC3)c2n1`, the Potency entry in assay [1] and in assay [2] was “inactive” each time.
For the compound `O=C1CCCC2=C1C(c1[nH]ncc1Cl)N=C(Nc1nc3ccc(Cl)cc3o1)N2` (configuration not stated), the Potency result in assay [1] and in assay [2] was “inactive” throughout.
In the case of `Cc1nc2cc(C(=O)NCc3ccccn3)nn2c(C)c1Cc1cccc(Cl)c1`, the Potency result in assay [1] and in assay [2] was “inactive” each time.
Turning to `CN(C(=O)c1cccs1)c1cccnc1`, the Potency entry in assay [1] and in assay [2] was “inactive” throughout.
With `CCN(CC)CCn1c(-c2ccccc2)nc2c(NCCOC)nc(C)nc21`, the Potency entry in assay [1] and in assay [2] was “inactive” in each case.
As to `O=C1CCCC2=C1C(c1ccc(F)cc1)N=C(Nc1nc3ccccc3o1)N2` (configuration not stated), the Potency entry in assay [1] and in assay [2] was “inactive” in each case.
As for `Cc1ccc(NS(=O)(=O)c2ccc3ccccc3c2)cc1C`, the Potency result in assay [1] and in assay [2] was “inactive” throughout.
For `CCC1CCC(C(=O)Nc2ccc(S(=O)(=O)Nc3nccs3)cc2)CC1` (configuration not stated), the Potency entry in assay [1] and in assay [2] was “inactive” each time.
Consider `CCC(=O)NC(c1cccs1)c1cc(Cl)c2cccnc2c1O` (configuration not stated), for which the Potency entry in assay [1] and in assay [2] was “inactive” in each case.
Turning to `CCCn1c(-c2ccc(F)cc2)nc2c(NCCCCN(CC)CC)nc(C)nc21`, the Potency entry in assay [1] and in assay [2] was “inactive” in each case.
On to `COC(=O)c1ccc(O)c2ncc(-c3ccc(C(=O)N4CCN(C)CC4)cc3)cc12`, for which the Potency entry in assay [1] and in assay [2] was “inactive” in each case.
With `Cc1cc(C)nc(NC(=S)N2CCN(c3ncccc3Cl)CC2)c1`, the Potency result in assay [1] and in assay [2] was “inactive” in each case.
`Cc1cc(C)nc(NC(=S)N2CCN(c3ccc(Cl)cc3F)CC2)c1`: the Potency entry in assay [1] and in assay [2] was “inactive” throughout.
Turning to `CCN1CCN(c2cc(-c3ccc(F)cc3)c3c(n2)CCCCCC3)CC1`, the Potency entry in assay [1] and in assay [2] was “inactive” each time.
As to `CC(=O)N1c2ccc(S(=O)(=O)Nc3ccc(C)c(C)c3)cc2CC1C` (configuration not stated), the Potency entry in assay [1] and in assay [2] was “inactive” each time.
As for `CCOC(=O)c1ccc(-n2cnc3c(c2=N)C(c2cccc(OC)c2)c2c(ccc4ccccc24)O3)cc1` (configuration not stated), the Potency result in assay [1] and in assay [2] was “inactive” each time.
Consider `CN1CCN(c2cc(-c3nc(Nc4ccc(F)c(F)c4)c4ccccc4n3)ccn2)CC1`, for which the Potency entry in assay [1] and in assay [2] was “inactive” throughout.
Take `COc1cccc(CNc2ccc(S(=O)(=O)Nc3nc4ccccc4o3)cc2)c1O`: the Potency result in assay [1] and in assay [2] was “inactive” throughout.
Regarding `CCOc1ccc(CNc2ccc(-c3nc4ccccc4[nH]3)cc2)cc1`, the Potency result in assay [1] and in assay [2] was “inactive” in each case.
With `O=C(Cc1ccc(Cl)c(Cl)c1)Nc1ccc([S+](=O)([O-])Nc2ccccn2)cc1`, the Potency result in assay [1] and in assay [2] was “inactive” in each case.
For `N[C@@H](Cc1ccccc1)C(=O)Nc1ccc(Cl)cc1C(=O)c1ccc[nH]1`, the Potency entry in assay [1] and in assay [2] was “inactive” throughout.
Consider `CS(=O)(=O)c1ccc(C(=O)OCC(=O)N2CCOCC2)cc1[N+](=O)[O-]`, for which the Potency result in assay [1] and in assay [2] was “inactive” throughout.
Turning to `CCCc1c(C(C)C)nc(C(C)C)c([C@@H](C)O)c1-c1ccc(F)cc1O`, the Potency entry in assay [1] and in assay [2] was “inactive” throughout.
On to `Cc1nnc(-c2ccccc2)n1CCCn1ccnc1`, for which the Potency result in assay [1] and in assay [2] was “inactive” each time.
In the case of `O=C(NC(c1ccco1)c1cc(Cl)c2cccnc2c1O)c1ccsc1` (configuration not stated), the Potency entry in assay [1] and in assay [2] was “inactive” each time.
Consider `O=S(=O)(c1ccc2c(c1)OCCO2)C1CCC(S(=O)(=O)c2c(F)cccc2F)CC1` (configuration not stated), for which the Potency result in assay [1] and in assay [2] was “inactive” each time.
On to `COc1cccc(C2c3c(ncn(-c4ccc(C)cc4)c3=N)Oc3ccc4ccccc4c32)c1` (configuration not stated), for which the Potency result in assay [1] and in assay [2] was “inactive” throughout.
For `Cc1ccc(NC(=O)c2cnn3c(C)cc(C)nc23)cc1`, the Potency entry in assay [1] and in assay [2] was “inactive” each time.
Regarding `O=C(Nc1ccc2ccccc2c1)Nc1nnc(-c2ccncc2)s1`, the Potency result in assay [1] and in assay [2] was “inactive” in each case.
Regarding `C=CCSc1nnc(-c2cccc3ccccc23)o1`, the Potency entry in assay [1] and in assay [2] was “inactive” throughout.
Consider `N#Cc1ccc(Nc2ncc(-c3cccc4ccccc34)o2)cc1`, for which the Potency entry in assay [1] and in assay [2] was “inactive” throughout.
As for `O=C(O)C1C2C(=O)N(c3ccccc3)C[C@@]23C=C[C@@H]1O3` (some centres not stated), the Potency result in assay [1] and in assay [2] was “inactive” each time.
`Cc1ccsc1CN(C)c1ncnc2ccc(-c3ccc([C@@H](C)O)o3)cc12`: the Potency result in assay [1] and in assay [2] was “inactive” in each case.
Consider `CC(=O)Nc1ccccc1NC(=O)c1cnn2c(C)cc(C)nc12`, for which the Potency result in assay [1] and in assay [2] was “inactive” throughout.
In the case of `Cn1ncc(Cl)c1-c1cc(C(=O)N[C@H](CN)Cc2ccc(F)c(F)c2)oc1Cl`, the Potency result in assay [1] and in assay [2] was “inactive” each time.
For the compound `O=C(CSc1nnc(-c2cccc(S(=O)(=O)N3CCCC3)c2)n1-c1ccccc1)Nc1ccccc1`, the Potency entry in assay [1] and in assay [2] was “inactive” in each case.
Regarding `O=[S+]([O-])(c1ccc(-c2ccccc2)cc1)N1CCN([S+](=O)([O-])c2ccc3c(c2)OCCO3)CC1`, the Potency entry in assay [1] and in assay [2] was “inactive” in each case.
For `CC1(C)CC(C(=O)Nc2ccc([S+](=O)([O-])Nc3nccs3)cc2)C1`, the Potency entry in assay [1] and in assay [2] was “inactive” each time.
